# Assay results from PubChem BioAssay AID686978 (National Center for Advancing Translational Sciences (NCATS), 2013).
# Out of some 420,000 compounds screened, about 64,000 (15%) were called active. Not shown: some 27% with an inconclusive outcome. Calls come from the whole dose curve; as a rule, active = well fitted inhibition curve with a large enough effect; inconclusive = small, poorly fitted or top-dose-only effect; inactive = flat fitted curve, though single readings scatter. The list is a sample of the results. Where a call stands in place of a potency, no number is given.
# Assay: qHTS for Inhibitors of human tyrosyl-DNA phosphodiesterase 1 (TDP1): qHTS in cells in absence of CPT; note: nearly all actives have a fitted effect of over 55% in size
# Conditions: DT40 Tdp1-/- hTDP1 cells, no CPT, ATP luminescence, 48 h; activity change, negative = growth inhibition: at 46.2 µM (top of the series)
# In short: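 Growth of hTDP1-complemented DT40 Tdp1-knockout cells is measured by ATP luminescence after at least 48 hr compound exposure at 37 °C, with DMSO substituting for the 20 nM CPT used in the parallel screen.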
# Potency is the fitted concentration of half-maximal effect.
row,Compound,Potency
1,COc1cccc(NC(=O)C(Sc2nnnn2C)c2ccccc2)c1 (configuration not stated),inactive
2,Cc1nn(-c2ccccc2)nc1C(=O)OCC(=O)N1CCCCC1C (configuration not stated),inactive
3,Cn1c(CCN2CCCCCC2)nc2cc(NC(=O)Nc3ccccc3)ccc21,23.1 µM (active)
4,CCc1cnc2c(c1SCC(=O)N1CCC(C)CC1)c(=O)n(C)c(=O)n2C,20.6 µM (active)
5,CC(=O)NCC(=O)N(C)C(C(=O)Nc1ccc2c(c1)OCCO2)c1ccccc1 (configuration not stated),inactive
6,c1ccc(CSCCc2ccncc2)cc1,inactive
7,CSc1nc2nc3c(c(=O)n2[nH]1)CCC3,inactive
8,CCCc1cc(=O)n2[nH]c(NCc3ccc(CC)cc3)nc2n1,inactive
9,COc1ccc(-c2ccc(CN3C(CC(C)C)C(=O)N(Cc4cn(CC5CCCCC5)nn4)CCS3(=O)=O)cc2)cn1 (configuration not stated),18.4 µM (active)
10,CC(=O)C1C(c2cccc(Oc3ccccc3)c2)NC(=O)NC1(O)C(F)(F)F (configuration not stated),inactive
11,Cc1cc(C(=O)COC(=O)c2cccs2)c(C)n1-c1c(C)n(C)n(-c2ccccc2)c1=O,inactive
12,CN(C)c1ccc(CN2CCOc3ccc(CN4CCC(O)(c5cccnc5)CC4)cc3C2)cc1,16.4 µM (active)
13,CC(C)(C)c1ccc(CN2C(=O)c3ccccc3S2(=O)=O)cc1,20.6 µM (active)
14,COc1ccc(C2CC(c3cccs3)=NN2c2ccc(F)cc2)cc1OC (configuration not stated),inactive
15,Cc1ccc(S(=O)(=O)Cc2cc(-c3ccc(Cl)cc3)no2)cc1,inactive
16,Cc1cc(C)c(C#N)c(SCC(=O)N(CC(C)C)C2CCS(=O)(=O)C2)n1 (configuration not stated),inactive
17,N/C(=N\OC(=O)c1ccc([N+](=O)[O-])cc1)c1ccccn1,inactive
18,O=C(NNc1ncnc2c1cnn2-c1ccccc1)c1ccco1,inactive
19,CCN1CCC2(CC1)N=C(c1ccc(F)cc1)C(=S)N2C(=O)c1ccc(C)cc1,5.8 µM (active)
20,CC1=C(N2CCN(c3ncccn3)CC2)CCC1=O,inactive
21,COc1ccc(C(=O)CSc2nc(C)cc(C)n2)cc1[N+](=O)[O-],inactive
22,Nc1ncc(-c2cc3ccccc3oc2=O)s1,inactive
23,COc1ccc(CC(NC(C)=O)C(=O)NC2CCN(C(=O)c3ccc(Cl)cc3)CC2)cc1 (configuration not stated),inactive
24,O=C(N/N=C/c1cc2c(cc1Br)OCO2)C1COc2ccccc2O1 (configuration not stated),inactive
25,COC(=O)c1sccc1NC(=O)c1ccc(Cl)cc1,inactive
26,CCN(C(=O)CSc1nc(N)cc(=O)[nH]1)C1CCS(=O)(=O)C1 (configuration not stated),inactive

row,Compound,Potency
1,CC(NS(=O)(=O)c1ccc(Br)cc1)C(=O)NCC1CCCO1 (configuration not stated),inactive
2,CC(=O)c1cnc(SCCN2C(=O)c3ccccc3C2=O)nc1C,inactive
3,CN(C)c1ccc(/C=C/c2sc3ccccc3[n+]2CCCCBr)cc1,0.316 µM (active)
4,Cc1cccc2c1-c1sc(C(=O)NCCCN3CCc4ccccc4C3)cc1CO2,20.6 µM (active)
5,Cc1cc(C)c(C#N)c(SCC(=O)Nc2ccccc2)n1,inactive
6,O=C(Nc1ccc(F)cc1)C(=O)c1cn(CC(=O)N2CCOCC2)c2ccccc12,inactive
7,CCOC(=O)C(C)n1cnc2scc(-c3ccc(C)c(C)c3)c2c1=O (configuration not stated),inactive
8,O=C(C1CC(=O)N(C2CCCCC2)C1)N1CCN(c2ccccc2)CC1 (configuration not stated),inactive
9,O=C(COC(=O)c1cc(=O)[nH]c2ccccc12)NCc1cccc(Cl)c1,inactive
10,O=C(OCc1cn([C@@H]2C[C@H](c3ccc(Cl)cc3)N(Cc3cccs3)C[C@H]2O)nn1)c1ccccc1,inactive
11,CCC(=O)/C=C1\Sc2ccccc2N1CC,inactive
12,CN(CC(=O)Nc1ccc(F)c(F)c1F)C(=O)C1CC(=O)N(C2CCCC2)C1 (configuration not stated),inactive
13,Cc1nc2ccc(S(=O)(=O)NC(C(=O)NCc3ccccc3Cl)C(C)C)cc2s1 (configuration not stated),inactive
14,CCCCn1c(N)c(N(Cc2ccccc2OC)C(=O)COc2cc(C)ccc2Cl)c(=O)[nH]c1=O,inactive
15,COc1ccc2[nH]c(C(=O)N3CCN(C)CC3)c(C)c2c1,inactive
16,O=C1CCCCC1Sc1ccc(Cl)cc1[N+](=O)[O-] (configuration not stated),inactive
17,O=C(NC1CCN(Cc2ccccc2)CC1)c1ccccc1F,inactive
18,Nc1c(Cl)cc(S(N)(=O)=O)cc1S(N)(=O)=O,inactive
19,Cc1n[nH]c(C)c1S(=O)(=O)N1CCCC(C(=O)Nc2ccc(Br)cc2)C1 (configuration not stated),16.4 µM (active)
20,CCn1cc(C(=O)NCc2ccccc2)c(=O)c2cc(S(=O)(=O)N3CCCCC3)ccc21,7.31 µM (active)
21,O=C(CCN1C(=O)c2ccccc2C1=O)C1=NN[C@@H]2C(=O)N(c3ccc(F)cc3)C(=O)[C@H]12,inactive
22,Cn1nccc1NC(=O)CC(CC(=O)O)c1ccccc1 (configuration not stated),inactive
23,N[C@H](C(=O)O)c1ccc(C(=O)O)c(O)c1,inactive
24,Oc1ccccc1C=NC1CCCCC1N=Cc1ccccc1O (configuration not stated),inactive
25,O=C(N/N=C/c1cccc(OC(=O)c2ccc([N+](=O)[O-])cc2)c1)c1cccnc1,inactive
26,COC(=O)c1[nH]c2cccc(C)c2c1NC(=O)CN1CCCc2ccccc21,20.6 µM (active)
